According to PubChem BioAssay (NCATS):
Results filed as inconclusive are left out. The source made the active and inactive calls. Unless noted, calls follow the shape of the dose curve; as a rule, active = well fitted curve in the direction sought with a large enough effect; inconclusive = small, poorly fitted or top-dose-only effect, or another doubt; inactive = no such curve, though single readings can be large; an effect the other way counts as inactive or inconclusive.

Legend:
[1] = Cell Viability - LYMP2-003 (AID 965);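 also: potency is read from the fitted curve at half-maximal effect; cells exposed to compounds for 24 h before reading; nearly all actives have a fitted effect of over 50% in size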
Method in brief: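 qHTS, human lymphoblastoid line, 2500 cells/well, complete medium. 24 h drug, 37 C. ATP-based luminescent readout; Hill-fit AC50.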

[2] = Cell Viability - LYMP2-005 (AID 967); also: potency is read from the fitted curve at half-maximal effect
Method in brief: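 Luciferase-based ATP quantitation served as the viability measure in human lymphoblastoid LYMP2-005 cells exposed to test compounds for 24 h at 37 C in complete culture medium. Potency (AC50) was obtained by fitting concentration-response curves with the Hill equation.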

[3] = Cell Viability - LYMP2-009 (AID 968); also: potency is read from the fitted curve at half-maximal effect; nearly all actives have a fitted effect of over 55% in size
[4] = Cell Viability - LYMP2-013 (AID 970); also: potency is read from the fitted curve at half-maximal effect; nearly all actives have a fitted effect of over 55% in size
Method in brief: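 Acute toxicity was measured in human lymphoblastoid cells (2500/well) exposed to compound titrations for 24 hr, with ATP luminescence (CellTiter-Glo) as read-out and AC50 fitted by Hill equation.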

[5] = Cell Viability - LYMP2-015 (AID 971); also: potency is read from the fitted curve at half-maximal effect; nearly all actives have a fitted effect of over 55% in size
Method in brief: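 Acute toxicity was scored as a concentration-dependent drop in intracellular ATP in lymphoblastoid cells after 24 hr compound exposure in complete medium. Detection used CellTiter-Glo luciferase luminescence.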

[6] = Cell Viability - LYMP2-017 (AID 972); also: potency is read from the fitted curve at half-maximal effect; nearly all actives have a fitted effect of over 55% in size
Method in brief: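 Steps: plate 2500 lymphoblastoid cells per well; incubate 5 hr at 37 C; add compound across a concentration series and incubate 24 hr at 37 C; add CellTiter-Glo and read luminescence after 30 min at room temperature; fit Hill curves for AC50.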

[7] = Cell Viability - LYMP2-019 (AID 973)
Method in brief: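 Cells plated at 2500/well and allowed 5 hr at 37 C before compound addition. After 24 hr incubation, CellTiter-Glo reagent was added, plates sat 30 min at room temperature, and luminescence was recorded.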

[8] = Cell Viability - LYMP2-021 (AID 974)
Method in brief: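 Concentration-response cytotoxicity in a human lymphoblastoid line: 24 hr treatment at 37 C in complete culture medium, tetraoctylammonium bromide as positive control, luminescent ATP quantitation as viability measure.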

[9] = Cell Viability - LYMP2-023 (AID 975)
Method in brief: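 Concentration-dependent drop in intracellular ATP measures acute cytotoxicity in a human lymphoblastoid line treated for 24 hours in complete culture medium. AC50 values are taken from Hill-equation fits of qHTS data.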

[10] = Cell Viability - LYMP2-025 (AID 976); also: potency is read from the fitted curve at half-maximal effect
Method in brief: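 In qHTS format, LYMP2-025 lymphoblastoid cells in complete culture medium received compound for 24 hr; ATP-based CellTiter-Glo signal gave viability, with AC50 derived by Hill equation.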

[11] = Cell Viability - LYMP2-002 (AID 977);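 also: potency is read from the fitted curve at half-maximal effect; compound exposure lasted 24 h at 37 °C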
Method in brief: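 Human lymphoblastoid LYMP2-002 cells, 2500 per well, exposed to compounds for 24 h at 37 C in complete medium; viability read as intracellular ATP by CellTiter-Glo luminescence, AC50 from Hill fits.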

[12] = Cell Viability - LYMP2-006 (AID 978); also: potency is read from the fitted curve at half-maximal effect; nearly all actives have a fitted effect of over 60% in size
Method in brief: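 In this cytotoxicity screen, the human lymphoblastoid line grew in complete medium with test compounds for 24 hr at 37 C. Cellular ATP served as the viability signal.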

[13] = Cell Viability - LYMP2-008 (AID 980); also: potency is read from the fitted curve at half-maximal effect; nearly all actives have a fitted effect of over 60% in size
Method in brief: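 Acute cytotoxicity is scored as concentration-dependent loss of cellular ATP in a human lymphoblastoid line after 24 hr treatment at 37 C. ATP is quantified by luciferase luminescence.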

[14] = Cell Viability - LYMP2-010 (AID 981)
Method in brief: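 Acute toxicity is scored as a concentration-dependent loss of cellular ATP in human lymphoblastoid cells after 24 hr compound exposure in complete medium. Tetraoctylammonium bromide is the positive control.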

[15] = Cell Viability - LYMP2-012 (AID 982)
[16] = Cell Viability - LYMP2-014 (AID 983); also: potency is read from the fitted curve at half-maximal effect; nearly all actives have a fitted effect of over 50% in size
Method in brief: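 Decrease in intracellular ATP after 24 hr treatment at 37 C, measured by luciferase luminescence, indicated cytotoxicity. Concentration-response data were fitted with the standard Hill equation to give AC50.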

[17] = Cell Viability - LYMP2-016 (AID 984)
Method in brief: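 Concentration-dependent ATP depletion measured in LYMP2-016 lymphoblastoid cells, 24 h, 37 C; luciferase-based luminescent detection; Hill-equation AC50.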

[18] = Cell Viability - LYMP2-018 (AID 985);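 also: potency is read from the fitted curve at half-maximal effect; compound exposure lasted 24 hr at 37 °C; nearly all actives have a fitted effect of over 50% in size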
Method in brief: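 Acute cytotoxicity is scored as a concentration-dependent drop in intracellular ATP after 24 hr exposure of the lymphoblastoid line in complete culture medium, measured by luciferase luminescence. Potency is expressed as AC50 from Hill modelling.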

[19] = Cell Viability - LYMP2-020 (AID 986)
Method in brief: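 Acute cytotoxicity in a human lymphoblastoid line is scored as a concentration-dependent fall in cellular ATP after 24 hr at 37 C in complete medium. The positive control is tetraoctylammonium bromide, and potency is given as Hill-fit AC50.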

[20] = Cell Viability - LYMP2-022 (AID 987)
Method in brief: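 Acute toxicity in a human lymphoblastoid line is scored as decreased intracellular ATP after 24 hr compound treatment at 37 C. ATP is measured by CellTiter-Glo luminescence; curves are fitted with the Hill equation to give AC50.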

[21] = Cell Viability - LYMP2-024 (AID 988); also: potency is read from the fitted curve at half-maximal effect; nearly all actives have a fitted effect of over 60% in size
Method in brief: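 Acute toxicity is measured as concentration-dependent loss of intracellular ATP in a human lymphoblastoid line treated 24 hours at 37 C. Luciferase luminescence quantifies ATP; AC50 values come from standard Hill-equation modelling.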

[22] = Cell Viability - LYMP2-026 (AID 989); also: potency is read from the fitted curve at half-maximal effect; nearly all actives have a fitted effect of over 50% in size
Method in brief: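 Concentration-dependent loss of intracellular ATP in human lymphoblastoid cells after 24 hr at 37 C, quantified by luciferase luminescence. AC50 derived from standard Hill equation.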

[23] = Cell Viability - LYMP1-002 - Assay at 24 hr (AID 993); also: potency is read from the fitted curve at half-maximal effect
Method in brief: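 qHTS, LYMP1-002 lymphoblastoid, 24 h cpd, 37 C, CellTiter-Glo ATP luminescence; AC50 via Hill eq.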

[24] = Cell Viability - LYMP1-002 - Assay at 40 hr (AID 994); also: potency is read from the fitted curve at half-maximal effect; nearly all actives have a fitted effect of over 60% in size
Method in brief: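 Viability in the human lymphoblastoid line was measured as intracellular ATP via CellTiter-Glo after 40 hr compound exposure. Tetraoctylammonium bromide served as positive control.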

[25] = target: Bile acid receptor (Homo sapiens) (UniProt Q96RI1); experiment: qHTS assay for small molecule antagonists of farnesoid X receptor signaling (AID 588526; calls by dose curve; also: % is scaled to controls: 0 for no effect and ±100 for the full control effect)
Sequence of Bile acid receptor (Homo sapiens) (Q96RI1 whole entry, looked up): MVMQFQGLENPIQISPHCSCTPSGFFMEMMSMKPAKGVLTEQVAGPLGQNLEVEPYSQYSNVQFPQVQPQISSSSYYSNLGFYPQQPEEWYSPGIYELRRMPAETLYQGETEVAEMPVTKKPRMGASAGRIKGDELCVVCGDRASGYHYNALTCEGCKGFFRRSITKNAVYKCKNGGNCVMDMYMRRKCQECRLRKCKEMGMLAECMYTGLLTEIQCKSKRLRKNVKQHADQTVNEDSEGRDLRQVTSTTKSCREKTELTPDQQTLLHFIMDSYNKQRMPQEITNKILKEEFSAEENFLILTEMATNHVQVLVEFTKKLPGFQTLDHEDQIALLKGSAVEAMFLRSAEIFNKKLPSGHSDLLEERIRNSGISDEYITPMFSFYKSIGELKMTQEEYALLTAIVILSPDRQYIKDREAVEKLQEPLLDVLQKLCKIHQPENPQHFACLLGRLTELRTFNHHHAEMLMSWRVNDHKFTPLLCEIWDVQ
Method in brief: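 Antagonist mode: titrated compounds tested against chenodeoxycholic acid stimulation (normalized to 50 uM CDCA and DMSO) in GeneBLAzer HEK293T cells for 16 h. Beta-lactamase read by CCF4 fluorescence; IC50 from Hill fits.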

[26] = qHTS assay for small molecule agonists of the antioxidant response element (ARE) signaling pathway (AID 651741; active = well fitted activation curve with a large enough effect in the signal ratio; the % refers to the signal ratio; also: potency is read from the fitted curve at half-maximal effect)
Method in brief: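 HepG2 ARE-bla cells plated at 2,000 cells/well and incubated 5 h at 37 C/5% CO2 received 23 nL compound in DMSO. After 16 h at 37 C, LiveBLAzer B/G FRET substrate was applied for 2 h at room temperature and fluorescence read.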

[27] = qHTS assay for small molecule activators of the p53 signaling pathway (AID 651743; active = well fitted activation curve with a large enough effect in the signal ratio, not every such curve was filed as active; the % refers to the signal ratio; also: series mostly up to about 92 µM; % of control where 0% means no effect); conditions: HCT-116 p53RE-bla, beta-lactamase FRET ratio, 16 h; activation: hits give high values
Method in brief: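 HCT-116 p53RE-bla, 4,000 cells/well; 5 h settle; cpd/DMSO 16 h, 37 C; LiveBLAzer B/G 2 h RT; fluorescence intensity.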

[28] = qHTS assay for small molecule disruptors of the mitochondrial membrane potential - 1 hr assay (AID 651754; calls by dose curve; also: potency is read from the fitted curve at half-maximal effect; nearly all actives have a fitted effect of over 35% in size)
Method in brief: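 Steps: seed HepG2 cells and let attach overnight; pin-transfer compound or vehicle; incubate 1 hr at 37C; add Mito-MPS dye for 30 min; read two-channel fluorescence for monomer and aggregate forms.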

[29] = qHTS assay for small molecule disruptors of the mitochondrial membrane potential - 5 hr assay (AID 651755; calls by dose curve; also: potency is read from the fitted curve at half-maximal effect; nearly all actives have a fitted effect of over 40% in size)
Method in brief: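 HepG2 cells (2,000/well), attached overnight, exposed to compound 5 hr at 37C, then Mito-MPS dye 30 min. Fluorescence read for monomers (490/535 nm) and aggregates (540/590 nm).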

[30] = qHTS assay for environmental chemicals that activate the Aryl hydrocarbon Receptor (AhR) signaling pathway (AID 651777); conditions: 1A2-DRE human hepatoma cells, luciferase, 24 h; activation: hits give high values; also: % of control where 0% means no effect; nearly all actives have a fitted effect of over 15% in size
Method in brief: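 Quantitative HTS in stably transfected human liver-derived cells whose luciferase gene sits downstream of the CYP1A2 promoter and dioxin response element. After 24 hr exposure at 37 C, One-Glo luminescence was measured.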

[31] = target: Peroxisome proliferator-activated receptor alpha (Homo sapiens) (UniProt Q07869); experiment: qHTS assay for small molecule agonists of the peroxisome proliferator-activated receptor alpha (PPARalpha) signaling pathway (AID 651778); conditions: PathHunter PPARalpha complementation, chemiluminescence, 6 h; max response: hits give high values; also: % of control where 0% means no effect
Sequence of Peroxisome proliferator-activated receptor alpha (Homo sapiens) (Q07869 whole entry, looked up, the tested form may be a part): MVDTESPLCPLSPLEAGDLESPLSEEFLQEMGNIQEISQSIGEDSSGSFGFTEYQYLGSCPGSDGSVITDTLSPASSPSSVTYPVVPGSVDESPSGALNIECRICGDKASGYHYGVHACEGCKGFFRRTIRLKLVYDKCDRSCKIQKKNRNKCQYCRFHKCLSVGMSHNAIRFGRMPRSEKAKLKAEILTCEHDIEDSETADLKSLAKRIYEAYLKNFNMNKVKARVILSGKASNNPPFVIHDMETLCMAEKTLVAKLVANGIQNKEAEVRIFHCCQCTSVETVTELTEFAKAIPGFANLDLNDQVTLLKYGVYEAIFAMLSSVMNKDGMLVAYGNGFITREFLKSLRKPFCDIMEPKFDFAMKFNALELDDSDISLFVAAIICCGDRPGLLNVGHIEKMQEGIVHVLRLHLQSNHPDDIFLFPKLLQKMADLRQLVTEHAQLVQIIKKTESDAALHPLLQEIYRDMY
Method in brief: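 Enzyme-fragment complementation assay in which ligand-bound PPARalpha translocates and forms an active enzyme that generates chemiluminescence. Cells were plated overnight, exposed to compound for 6 hr at 37 C, and then given detection reagent for 60 min at room temperature.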

[32] = target: Nuclear receptor ROR-gamma (Homo sapiens) (UniProt P51449); experiment: qHTS assay for small molecule antagonists of the retinoid-related orphan receptor gamma (ROR-gamma) signaling pathway (AID 651802)
Sequence of Nuclear receptor ROR-gamma (Homo sapiens) (P51449 whole entry, looked up): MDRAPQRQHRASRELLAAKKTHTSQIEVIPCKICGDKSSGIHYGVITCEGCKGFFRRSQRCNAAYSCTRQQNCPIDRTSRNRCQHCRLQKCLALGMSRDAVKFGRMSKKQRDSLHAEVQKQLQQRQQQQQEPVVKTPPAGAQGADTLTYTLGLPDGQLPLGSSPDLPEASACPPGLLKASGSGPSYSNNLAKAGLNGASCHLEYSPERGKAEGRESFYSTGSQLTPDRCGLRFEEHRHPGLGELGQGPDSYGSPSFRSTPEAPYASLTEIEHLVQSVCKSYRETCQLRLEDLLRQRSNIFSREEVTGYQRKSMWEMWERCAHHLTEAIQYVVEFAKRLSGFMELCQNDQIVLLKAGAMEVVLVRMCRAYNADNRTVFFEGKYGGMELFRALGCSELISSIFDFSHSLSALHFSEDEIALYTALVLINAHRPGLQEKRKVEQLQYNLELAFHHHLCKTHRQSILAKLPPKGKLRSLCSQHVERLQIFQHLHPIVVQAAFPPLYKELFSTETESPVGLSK
Method in brief: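 Antagonism is scored as a fall in luminescence from a RORE-luciferase reporter in CHO cells expressing ROR under a TET-inducible promoter, measured 16hr after doxycycline induction in the presence of compound.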

[33] = qHTS assay for small molecule antagonists of the retinoid-related orphan receptor gamma (ROR-gamma) signaling pathway - cell viability counter screen (AID 720652; active = well fitted curve in the direction sought with a large enough effect in the repeat runs; an effect the other way counts as inactive or inconclusive;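 also: potency is read from the fitted curve at half-maximal effect; compound exposure lasted 16 hr before ATP read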)
Method in brief: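 Cytotoxicity is quantified via intracellular ATP (CellTiter-Glo luminescence) in doxycycline-induced CHO ROR response element-luciferase reporter cells treated with compound for 16 hr at 37 C, 5% CO2.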

[34] = qHTS assay for cell viability of HEK293 cells (AID 743288); conditions: ATP luminescence (CellTiter-Glo), 18 h; max response: hits give low values
Method in brief: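 Luminescent ATP quantitation served as the viability read-out. Cells (parental HEK293, 2,000/well) received compounds after at least 5 h at 37 C and were exposed for 18 h before a 30 min room-temperature reagent step.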

[35] = qHTS assay for small molecule activators of the human pregnane X receptor (PXR) signaling pathway (AID 720659; call rule not given here; also: 0% is about no effect)

N=C1C=CC(=C(c2ccc(N)cc2)c2ccc(N)cc2)C=C1
active: Potency [1] 15.8 µM | Potency [2] 12.6 µM | Potency [3] 7.94 µM | Potency [4] 12.6 µM | Potency [5] 10 µM | Potency [6] 12.6 µM | Potency [7] 7.94 µM | Potency [8] 7.94 µM | Potency [9] 10 µM | Potency [10] 10 µM | Potency [11] 7.94 µM | Potency [12] 10 µM | Potency [13] 7.94 µM | Potency [14] 7.94 µM | Potency [15] 7.94 µM | Potency [16] 7.94 µM | Potency [17] 7.94 µM | Potency [18] 7.94 µM | Potency [19] 3.98 µM | Potency [20] 3.16 µM | Potency [21] 7.94 µM | Potency [22] 7.94 µM | Potency [23] 12.6 µM | Potency [24] 15.8 µM | Potency [26] 42.2 µM | Potency [28] 1.33 µM | Potency [29] 0.531 µM | Potency [32] 6.68 µM | Potency [33] 18.8 µM | Potency [34] 31.6 µM
inactive: Potency [25] | activation [27] 11.1% | activation [30] 3.01% | max response [31] -9.83% | outcome [35]
